# Where “and” joins values, the source holds several entries; their conditions need not be identical. Equal entries are not always repeated. Results filed as inconclusive are left out. Where a structure was tested more than once in an assay, its records may differ in their call. Calls of active or inactive are those of the source. Calls follow the shape of the dose curve; as a rule, active = well fitted inhibition curve with a large enough effect in the repeat runs; inconclusive = weak or mixed curves; inactive = no such curve, though single readings can be large or run the other way.
# Molecular target: Cytochrome P450 1A2 (Homo sapiens) (UniProt P05177)
# Test: Cytochrome P450 Family 1 Subfamily A Member 2 (CYP1A2) small molecule antagonists: luciferase reporter qHTS assay (AID 1671199); also: nearly all actives have a fitted effect of over 50% in size
# Settings: P450-Glo CYP1A2 enzyme, luciferin luminescence, 1 h; series mostly up to 115 µM; activity change, negative = inhibition: at the top concentration
# Excerpt: National Center for Advancing Translational Sciences [NCATS]
# U.S. Environmental Protection Agency [EPA]
# National Institutes of Environmental Health Sciences [NIEHS]
# National Toxicology Program [NTP]
# U.S. Food and Drug Administration [FDA]
# Cytochrome P450 (CYP) enzymes are membrane-bound hemeproteins that play a key role in metabolism of drugs and xenobiotics. Evaluation of the effect of chemicals on CYP isozymes is useful to minimize the adverse drug reactions and toxicities in drug development process. Tox21 chemicals were tested for their effect on CYP enzyme activities by using P450-Glo (TM) screening systems (Promega Corporation, Madison, WI). These systems provide a luminescent method containing proluciferin substrates and are converted to luciferin products by CYP isozymes. The luciferin products formed are detected with a luciferin detection reagent, and the amount of light produced is proportional to CYP activity. P450-Glo (TM) CYP1A2 screening system (Catalog. No. V9770) was used to detect the compounds that interfere in CYP1A2 activity. The positive control compound used for CYP1A2 assay is furafylline (Sigma-Aldrich, St. Louis, MO).
# Tox21 Assay Protocol Summary:
# Two ul of enzyme-substrate mix was dispensed into medium binding white/solid 1536-well plates (Greiner Bio-One North America Inc., Monroe, NC) using a BioRaptr Flying Reagent Dispenser (FRD, Beckman Coulter, Brea, CA). Compounds dissolved in DMSO and positive control (furafyllline) were transferred to the assay plates at 23 nl using a Pintool station (Wako, San Diego, CA). The assay plates were incubated at room temperature for 10 min. Then 2 ul of NADPH regeneration solution was added to each well of the assay plates using an FRD and incubated at room temperature for 1 h. The reaction was stopped by adding 4 ul of detection reagent using an FRD and after 20 min incubation at room temperature the luminescence signal was measured using a ViewLux plate reader (Perkin Elmer, Shelton, CT). Data were expressed as relative luminescence units.
# % is scaled to controls: 0 for no effect and ±100 for the full control effect; potency is read from the fitted curve at half-maximal effect.
# Chain of Cytochrome P450 1A2 (Homo sapiens) (P05177 whole entry, looked up): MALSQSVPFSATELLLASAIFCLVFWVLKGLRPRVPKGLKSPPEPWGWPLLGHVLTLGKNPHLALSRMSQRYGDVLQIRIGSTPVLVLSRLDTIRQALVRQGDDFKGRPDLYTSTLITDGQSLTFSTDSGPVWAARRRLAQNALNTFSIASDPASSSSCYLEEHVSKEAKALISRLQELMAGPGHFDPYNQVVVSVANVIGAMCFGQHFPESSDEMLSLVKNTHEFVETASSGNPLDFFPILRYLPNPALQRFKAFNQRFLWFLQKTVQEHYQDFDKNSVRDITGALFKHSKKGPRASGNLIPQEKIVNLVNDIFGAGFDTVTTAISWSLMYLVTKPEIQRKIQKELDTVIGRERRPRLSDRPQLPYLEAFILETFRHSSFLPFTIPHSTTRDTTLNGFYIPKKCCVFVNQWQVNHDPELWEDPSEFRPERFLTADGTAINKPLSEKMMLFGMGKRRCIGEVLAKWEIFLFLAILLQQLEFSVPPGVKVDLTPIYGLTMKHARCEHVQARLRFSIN
Compound,Potency,"activity change, negative = inhibition"
CCCCCCC#N,38.7 µM (active),
CN1C(=O)NC(=O)C(C)(C2=CCCCC2)C1=O (stereo not given),,4.83% [at 53 µM] (inactive)
OC(c1ccc(Cl)cc1)(c1ccc(Cl)cc1)c1cccnc1,35.6 µM (active),
CN(N=O)c1ccc([N+](=O)[O-])cc1,6.33 µM (active),
CCn1cc[n+](C)c1,35.5 µM (active) and inactive and 39 µM (active),
CCOS(C)(=O)=O,,-10.5% (inactive)
Cl/C=C\C[N+]12CN3CN(CN(C3)C1)C2,,-16.1% (inactive)
c1ccc(CN2CCNCC2)cc1,,-5.42% [at 300 µM] (inactive)
CCOC(=O)CBr,63.6 µM (active),
CC(C)O.CC(C)O.OCCN(CCO)CCO.OCCN(CCO)CCO.[Ti],,-11.8% (inactive)
CO/C=C(/C(=O)OC)c1ccccc1COc1cccc(C(F)(F)F)n1,35.5 µM (active),
CCCCOC(=O)c1ccccc1C(=O)OCc1ccccc1,15.9 µM (active) and 12.7 µM (active),
CCOP(=S)(OCC)SCn1nnc2ccccc2c1=O,35.6 µM (active),
O=C1C(Cl)C(CCl)CN1c1cccc(C(F)(F)F)c1 (stereo not given),1 µM (active),
CC(O)(CS(=O)(=O)c1ccc(F)cc1)C(=O)Nc1ccc(C#N)c(C(F)(F)F)c1 (stereo not given),,-20.4% [at 53 µM] (inactive)
CCCN(CCCl)c1c([N+](=O)[O-])cc(C(F)(F)F)cc1[N+](=O)[O-],12.6 µM (active),
O=S1OC[C@@H]2[C@H](CO1)[C@]1(Cl)C(Cl)=C(Cl)[C@@]2(Cl)C1(Cl)Cl (stereo not given in full),35.6 µM (active),
Nc1nc(N)nc(N)n1,31.8 µM (active),
II,71 µM (active),
COc1nn(CSP(=S)(OC)OC)c(=O)s1,7.96 µM (active),

Compound,Potency,"activity change, negative = inhibition"
Sc1ccccc1Cl,,-5.56% [at 53 µM] (inactive)
O=[Se]=O,,-3.41% [at 53 µM] (inactive)
Clc1cc(C(Cl)(Cl)Cl)cnc1Cl,7.96 µM (active),
c1ccoc1,,-1.27% (inactive)
COc1cc(Cl)c(OC)cc1Cl,12.6 µM (active),
COP(=S)(OC)Oc1ccc([N+](=O)[O-])cc1Cl,22.4 µM (active),
C=CC(=O)NCNC(=O)C=C,46.5 µM (active),
O=C(OC1CCCCC1)c1ccccc1C(=O)OC1CCCCC1,37.5 µM (active),
CCOC(=O)[C@]1(c2ccccc2)Oc2ccccc2[C@@H]1N,63.3 µM (active),
ClCc1ccccc1,,-4.94% (inactive)
O=C(NCc1cccnc1)Nc1ccc([N+](=O)[O-])cc1,17.8 µM (active),
Brc1ccc(Oc2ccccc2)cc1,25.2 µM (active),
O=C(O)C(F)(F)C(F)(F)C(F)(F)C(F)(F)C(F)(F)C(F)(F)C(F)(F)C(F)(F)C(F)(F)C(F)(F)F,,-4.77% (inactive)
O=Cc1ccc(Cl)cc1Cl,,-21.6% (inactive)
IC(I)=C(I)I,10 µM (active),
Cc1ccccc1C(=O)Nc1cccc(OC(C)C)c1,5.64 µM (active),
O=C1c2ccccc2C(=O)C1C(=O)C(c1ccccc1)c1ccccc1,15.5 µM (active),
COc1cc(CC(C)N)cc2c1OCO2 (stereo not given),74.1 µM (active),
CCOC(=O)COc1cc(-c2nn(C)c(OC(F)F)c2Cl)c(F)cc1Cl,1.78 µM (active),
CC(Cl)C(C)Cl (stereo not given),,-9.46% (inactive)

# From PubChem BioAssay (Tox21)
